This passage reports Percent Effect results from ChEMBL document CHEMBL3988442, “University of Dundee, Small-Polar-MMV Screening Library” (2021).

SMILES strings stand for the structures.

The target of test [1] is T1, Aspartate--tRNA(Asp/Asn) ligase (Mycobacterium tuberculosis (strain ATCC 25618 / H37Rv)) (UniProt P9WFW3). Further: in the data most compounds retested in dose-response had high values.
T1 sequence (whole entry): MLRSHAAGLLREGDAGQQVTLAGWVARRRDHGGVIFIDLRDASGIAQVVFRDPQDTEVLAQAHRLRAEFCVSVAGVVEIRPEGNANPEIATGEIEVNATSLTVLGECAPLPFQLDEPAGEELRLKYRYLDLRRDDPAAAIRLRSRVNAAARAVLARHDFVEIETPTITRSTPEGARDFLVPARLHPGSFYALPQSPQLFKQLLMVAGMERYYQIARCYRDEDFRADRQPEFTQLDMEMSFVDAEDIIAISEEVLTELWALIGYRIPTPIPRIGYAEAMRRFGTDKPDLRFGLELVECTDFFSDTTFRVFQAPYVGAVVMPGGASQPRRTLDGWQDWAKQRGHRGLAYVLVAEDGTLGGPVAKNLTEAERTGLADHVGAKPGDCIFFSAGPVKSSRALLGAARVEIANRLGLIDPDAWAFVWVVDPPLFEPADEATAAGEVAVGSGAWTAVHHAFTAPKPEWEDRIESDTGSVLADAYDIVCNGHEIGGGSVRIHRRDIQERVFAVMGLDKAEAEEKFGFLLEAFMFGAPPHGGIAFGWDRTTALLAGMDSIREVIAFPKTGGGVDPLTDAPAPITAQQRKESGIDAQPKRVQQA
Kind of test: Assay for Asp RNA synthetase-1 from Mycobacterium tuberculosis. The class given is functional. Details: scale not given: direction of the effect not stated beside the values. The settings on record: 30 µM.

For test [2], the target named is Shiga toxin 2 (Escherichia coli O157:H7) (UniProt P09385+P09386). Kind of test: E. coli 0.157:H7 Shiga Toxin SOP - stx2 screening assay. The class given is functional. Details: scale not given: direction of the effect not stated beside the values. The note with it: 30 µM.

As for `CCC1c2cccn2CCN1C(=O)c1ccc2nonc2c1` (configuration not stated), the Percent Effect in test [1] was 4.26%; in test [2] it was -4.14%.
Take `Cc1noc(C)c1C(=O)N1CCCC1c1c(C)nn(C)c1Cl` (configuration not stated): the results for the Percent Effect in test [1] and in test [2] were -3.2% and -9.41%, respectively.
As for `CCN1CCN(C2CCN(Cc3nnc(C(C)(C)C)o3)CC2)C1=O`, the values for the Percent Effect in test [1] and in test [2] were -1.73% and 25.7%, respectively.
The like results for `CCc1nc(CN2CCN(C(=O)C3CCCCC3)CC2)cs1` were, in that order, -0.656% and 1.6%.
For `CN(CCc1ccccc1)Cc1cc(C(=O)N2CCCC2(C)C)no1`, in that order: 0.433% and -34.7%.
For `CNc1nc(C(=O)N2CCCC(c3nccn3CC3CCC3)C2)cs1` (configuration not stated), in that order: 10.9% and 2.21%.
Regarding `CC(=O)N1CCCCC1c1nc2c(c(N3CCCCC3)n1)CN(C)CC2` (configuration not stated), the Percent Effect in test [1] is -1.98%; in test [2], 2.68%.
Take `Cc1cnn(CC2CN(CC(=O)NCc3ccccn3)CCO2)c1` (configuration not stated): the results for the Percent Effect in test [1] and in test [2] were -8.24% and -5.07%, respectively.
Regarding `N#Cc1c(F)cccc1N1CCC(NS(=O)(=O)c2cccs2)CC1`, the Percent Effect in test [1] is 10.6%; in test [2], -25.2%.
Consider `COCCCNC(=O)CN1CCCC1c1c(C)nn(C)c1Cl` (configuration not stated), for which the figures for the Percent Effect in test [1] and in test [2] were -4.32% and -37%, respectively.
The like results for `CCc1ccc(C(=O)N2CCN(CC(C)O)CC2)o1` (configuration not stated) were, in that order, 0.745% and 5.26%.
Regarding `CCc1ccc(C(=O)N2CCC(c3nncn3CC)CC2)cc1`, the Percent Effect was -2.16% in test [1] and 7.54% in test [2].
Turning to `COCCn1c2c(ccc1=O)CC(NS(C)(=O)=O)CC2` (configuration not stated), the Percent Effect in test [1] is 2.72%; in test [2], -20.6%.
For `COC(=O)c1ccc(N2CCN(C(=O)c3cnn(C)c3)C(C)C2)cc1` (configuration not stated), in that order: 0.343% and -15.2%.
For `CCc1ncncc1C(=O)N1CCN(Cc2c(C)noc2C)CC1`, in that order: 0.0281% and 36.8%.
Consider `COc1c(CNCC(O)c2cccc(F)c2)c(C(C)C)nn1C` (configuration not stated), for which the Percent Effect in test [1] was 7.7%; in test [2], 15.6%.
As to `COc1ccc(C(=O)N(Cc2cnn(C)c2)C(C)C)cc1Br`, the Percent Effect in test [1] was -1.07%; in test [2], 5.59%.
Regarding `Cc1csc(N2CCN(C(=O)CCC(=O)c3ccc(C)s3)CC2)n1`, the Percent Effect in test [1] is -2.27%; in test [2] it was 8.56%.
The like results for `Cc1noc(C(C)C)c1C(=O)N1CCOCC1CC(=O)c1ccco1` (configuration not stated) were, in that order, 2.61% and -4.27%.
The like results for `CCN1C[C@H]2CCN(C(=O)NC3CCCC3)CC[C@H]2S1(=O)=O` were, in that order, -0.232% and -57.6%.
In the case of `CCc1ncc2c(n1)CN(CC(=O)Nc1nnc(C)s1)CC2`, the values for the Percent Effect in test [1] and in test [2] were 4.25% and -18.6%, respectively.
The like results for `Cc1nc(CN2CCCC(NCc3c(C)nc4sccn34)C2)no1` (configuration not stated) were, in that order, 2.46% and -20.2%.
For `COc1cccc(C(=O)Nc2cc(CC(C)C)nn2C)c1`, in that order: -7.31% and 12%.
The like results for `Cc1ccc(CNC(=O)NCc2csc(C)n2)cn1` were, in that order, -3.34% and -8.48%.
On to `COc1ccc(C2CC(=O)Nc3c2nc2n3CCCC2)cc1OC` (configuration not stated), for which the Percent Effect stood at 0.342% in test [1] and 0.28% in test [2].
Take `O=C(O)CC1CN(Cc2ccccc2)CCO1` (configuration not stated): the Percent Effect in test [1] was -0.183%; in test [2], -5.59%.
For `Cc1nccc(-c2cccc(NCC(=O)N3CCc4sccc4C3)c2)n1`, in that order: -0.955% and 8.31%.
For `CNS(=O)(=O)c1ccc(C(=O)N2CCCC2c2ccccc2)o1` (configuration not stated), in that order: -0.871% and 34%.
The like results for `CN(CCN1CCCCCC1)C(=O)c1cc(CN2CCC(O)CC2)on1` were, in that order, 5.29% and -37.1%.
In the case of `Cc1nccc([C@H]2C[C@@H]3CCN(S(=O)(=O)N(C)C)C[C@H]3O2)n1`, the Percent Effect was found to be 1.71% in test [1] and 6.66% in test [2].
The like results for `O=C(NC1CC1)c1ccc2ccc(N3CCN(CC4CC4)CC3)n2c1` were, in that order, -1.8% and -80.6%.
For `CCNC(=O)CCc1c(C)nc2cc(O)nn2c1C`, in that order: 4.16% and -21.5%.
For `CCCOCCCNc1nccc(-c2cn(C)nc2C)n1`, the values for the Percent Effect in test [1] and in test [2] were -3.96% and 18.1%, respectively.
The like results for `Cc1ccc(N2CCCN(C(=O)c3c(C)oc(C)c3C)CC2)nn1` were, in that order, 1.16% and -1.2%.
For `COc1ccc2cc(C(=O)N3CCCCC3Cn3cccn3)[nH]c2c1` (configuration not stated), in that order: -2.15% and 16.3%.
For `O=C(NCc1ccc(OCC2CC2)nc1)c1c(F)cccc1F`, in that order: -0.03% and 0.72%.
`O=C(NCCCn1cncn1)N1CCCC(N2CCCC2)C1` (configuration not stated): the Percent Effect in test [1] was found to be 3.5%; in test [2], 0.153%.
The like results for `CC(C)CN1CCC2(CCN(C(=O)c3ccc(F)cc3)CC2)C1=O` were, in that order, -3.41% and -8.12%.
The like results for `CCC1CCCCN1C(=O)c1ccc2[nH]nnc2c1` (configuration not stated) were, in that order, 6.94% and -3.51%.
For `Cc1n[nH]c(C2CN(C(=O)CCc3ccsc3)CCO2)n1` (configuration not stated), in that order: 3.08% and -2.19%.
Turning to `CCOc1c(Cl)cccc1NCc1cc(C)on1`, the Percent Effect in test [1] is -1.21%; in test [2] it was -64.7%.
For `COc1ccc(NC(=O)C(c2cccc(F)c2)N2CCOCC2)cc1` (configuration not stated), in that order: 5.63% and -8.77%.
For `O=C(c1ccc(F)cc1)N1CCN2C[C@H](OCc3ccccn3)C[C@H]2C1`, in that order: -1.3% and 10.7%.
For `CCn1ccnc1CNCC1CCN(CC(O)c2ccccc2)CC1` (configuration not stated), in that order: -3.48% and 0.429%.
With `Cc1cc2c(=O)n3c(nc2s1)CCN(C(=O)c1scnc1C)CC3`, the Percent Effect in test [1] is -1.56%; in test [2], 0.428%.
The like results for `Cc1cc(C)n(C2CN(CC(O)COc3ccc(F)cc3)C2)n1` (configuration not stated) were, in that order, -0.121% and 19.1%.
The like results for `CCc1noc(C(C)N(C)CC(=O)Nc2c(C)cccc2C)n1` (configuration not stated) were, in that order, -10.4% and 10.3%.
The like results for `Cn1cc(C(=O)NCc2cn3c(n2)CN(Cc2ccccn2)CC3)cn1` were, in that order, 6.41% and -42%.
In the case of `CCc1nnsc1C(=O)NCCn1nc2ccccn2c1=O`, the figures for the Percent Effect in test [1] and in test [2] were -6.91% and -19.6%, respectively.
For the compound `Cc1cnn(CC2CCCCN2Cc2nc(N)c3ccccc3n2)c1` (configuration not stated), the results for the Percent Effect in test [1] and in test [2] were -5.71% and -7.68%, respectively.
For `Cc1cc(C)n(CC(C)CNC(=O)[C@@H](C)NC(=O)OC(C)(C)C)n1` (some centres not stated), in that order: -1.38% and 9.62%.
